Experimental data as given in PubChem BioAssay (Tox21).
Inconclusive results are not listed. A call without a number means that no potency is given here. Activity calls are given as the source filed them. The call rests on the fitted dose curve.

Experiment: p53 small molecule agonists, cell-based qHTS assay with human liver microsomes: qHTS cell viability counter screen (AID 1963579); further: nearly all actives have a fitted effect of over 45% in size
Settings: p53RE-bla HCT-116 viability, ATP luminescence, 16 h, HLM; series mostly up to 66 µM
Source text: National Center for Advancing Translational Sciences [NCATS]
Division of Preclinical Innovation [DPI]
U.S. Environmental Protection Agency [EPA]
National Institutes of Environmental Health Sciences [NIEHS]
National Toxicology Program [NTP]
U.S. Food and Drug Administration [FDA]
p53, a tumor suppressor protein, is activated following cellular insult, including DNA damage and other cellular stresses. The activation of p53 regulates cell fate by inducing DNA repair, cell cycle arrest, apoptosis, or cellular senescence. The activation of p53, therefore, is a good indicator of DNA damage and other cellular stresses. […] The activation of the reporter gene under culture conditions can be detected by fluorescence intensity. This cell line was used to screen the Tox21 10K compound library in the condition of presence of human liver microsomes and to identify agonists that activate the p53 signaling pathway after in vitro metabolic activation (Ooka et al., Archive of Toxicology 96:1975-1987, 2022).
Tox21 Assay Protocol Summary:
The p53RE-bla cells were dispensed at 4,000cells/3ul/well in 1536-well black-clear bottom plates. After the assay plates were incubated at 37 C, 5% CO2 incubator for 5 hours, 23 nL of compounds dissolved in DMSO, positive controls or DMSO only was transferred to the assay plate. Following compound addition, 3 uL of human liver microsomes (XenoTech, Kansas City, KS) at final concentration of 0.5 mg/mL and 1uL of B-Nicotinamide adenine dinucleotide 2'-phosphate (NADPH) at final concentration of 0.5 mg/mL were transferred to the assay plate. The plates were incubated at 37 C for 16 hours. 1 uL of LiveBLAzer detection mixture was added to each well and the plates were incubated at room temperature in the dark for 2 h. Fluorescence intensity at 460 and 530 nm emission and 405 nm excitation were measured by an Envision plate reader. For cell viability readout that measures cytotoxicity, 4 ul/well of CellTiter-Glo reagent was added into the assay plates using a Flying Reagent Dispenser. After 30 min incubation at room temperature, the luminescence intensity in the plates was measured using a ViewLux plate reader.

Structure (SMILES) | Potency
CCO[Si](CCC#N)(OCC)OCC | inactive
NC(CO)(CO)CO | inactive
CCc1nc(N)nc(N)c1-c1ccc(Cl)cc1 | inactive
FC(F)(F)c1ccc(Cl)c(Cl)c1 | inactive
C=CC(C)(CCC=C(C)C)OC(C)=O (stereo not given) | inactive
O=C(O)c1cn(-c2ccc(F)cc2)c2cc(N3CCNCC3)c(F)cc2c1=O | inactive
COc1cc(OC)c(C(=O)CCCN2CCCC2)c(OC)c1 | inactive
CC(=O)Nc1ccccc1 | inactive
C[C@]12CC[C@@H]3c4ccc(O)cc4CC[C@H]3[C@@H]1CC[C@H]2O | inactive
CC1(C)OC(=O)NC1=O | inactive
O=C1C(N(CO)C(=O)NCO)N(CO)C(=O)N1CO (stereo not given) | inactive
CCCCCCCC(=O)OC | inactive
Nc1ncnc2nc[nH]c12 | inactive
C[C@]12C=CC(=O)C=C1CC[C@@H]1[C@@H]2[C@@H](O)C[C@@]2(C)[C@H]1CC[C@]2(O)C(=O)CO | inactive
CCC(O)OC(O)CC (stereo not given) | inactive
Cc1cccc2n[nH]nc12 | inactive
CCCCNS(=O)(=O)c1ccccc1 | inactive
NC(=O)c1cnccn1 | inactive
Cc1nnc(NS(=O)(=O)c2ccc(N)cc2)s1 | inactive
CCCCC1(COC(=O)CCC(=O)O)C(=O)N(c2ccccc2)N(c2ccccc2)C1=O | inactive

Structure (SMILES) | Potency
CCCCOC(=O)CC(CC(=O)OCCCC)(OC(C)=O)C(=O)OCCCC | inactive
O=C(O)Cc1ccccc1Nc1c(Cl)cccc1Cl | inactive
CCCCOCCO | inactive
Cc1ccc(C(C)C)cc1 | inactive
OCC1CCCO1 (stereo not given) | inactive
CC12CCC(CC1)C(C)(C)O2 | inactive
CC(=O)[C@H]1CC[C@H]2[C@@H]3CC=C4C[C@@H](O)CC[C@]4(C)[C@H]3CC[C@]12C | inactive
C#C[C@]1(O)CC[C@H]2[C@@H]3CCC4=CC(=O)CC[C@@H]4[C@H]3CC[C@@]21CC | inactive
O=[N+]([O-])c1cc(C(F)(F)F)ccc1Cl | inactive
CCCCOC(=O)c1ccc(N)cc1 | inactive
CC(C)=CCl | inactive
CCCCCCC(C)(C)S | inactive
C/C=C/c1ccc(O)c(OC)c1 | inactive
CC(=O)CCc1ccccc1 | inactive
Clc1ccc(Sc2cc(Cl)c(Cl)cc2Cl)cc1 | inactive
CCCCC(CC)COC(=O)/C=C/c1ccc(OC)cc1 (stereo not given) | inactive
CN(C)Cc1cc(CN(C)C)c(O)c(CN(C)C)c1 | inactive
CC(C)CCCCCCCOC(=O)CCCCC(=O)OCCCCCCCC(C)C | inactive
O=C(O)c1ccccc1C(=O)O | inactive
O=C(O)c1ccc(C(=O)O)cc1 | inactive
